Experiment [1] can be described thus: optical density shifts of acrAB sulA E. coli – strain DRC41, OD650, 48 h, E. coli filamentation inducer project, primary screen (AID 1152).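 Note: E. coli MC1000 strain DRC41 lacking acrAB efflux pump and sulA.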 Particulars: higher = more signal, called active from +8 up or from −8 down.
Experiment [2] is described as follows: probe aLefty1 binding on compound microarray – biochemical, small-molecule microarray, 635/667 nm fluorescence, primary screen (AID 1153).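 Note: score merges spot fluorescence with signal-to-noise ratio from the scanned slide images.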 The conditions noted are these: higher = more signal.
Experiment [3] in a line: plasmodial surface anion channel blockers, osmotic lysis – cell-based, P. falciparum Indochina, OD700, 1 h, primary screen (AID 1154). The conditions noted are these: P. falciparum Indochina infected RBC osmotic lysis, higher = more signal, called active from +8 up or from −8 down.
Experiment [4] in a line: plasmodial surface anion channel blockers, osmotic lysis – cell-based, P. falciparum Indochina, OD700, 2 h, primary screen (AID 1155).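 Note: lysis reports solute entry through the parasite surface anion channel PSAC.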 The conditions noted are these: P. falciparum Indochina infected erythrocytes, higher = more signal, called active from +8 up or from −8 down.
A short description of experiment [5]: changes in parasitized red cell lysis, either direction – P. falciparum Indochina, OD700, 3 h, PSAC antagonist project, primary screen (AID 1156). Particulars: P. falciparum-infected erythrocytes, osmotic lysis, higher = more signal, called active from +8 up or from −8 down.
Experiment [6] in a line: plasmodial surface anion channel blockers, osmotic lysis – cell-based, P. falciparum Indochina, OD700, 18 h, primary screen (AID 1157). Particulars: P. falciparum Indochina infected erythrocytes, osmotic lysis OD700, 18 h; higher = more signal, called active from +8 up or from −8 down.
Experiment [7] is described as follows: S6 kinase pathway phospho-S6 level changes – cell-based, A549, cytoblot, luminescence, serum-stimulated, primary screen (AID 1158).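 Note: serum-stimulated A549 lung adenocarcinoma cells; signal is phosphorylated S6 detected by cytoblot immunostaining with HRP secondary.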 The conditions noted are these: 5 h, higher = more signal.
For experiment [8], the target named is NADPH oxidase 2 (Homo sapiens) (UniProt P04839). Kind of experiment: compounds shifting NOX2 Amplex Red fluorescence – cell-based, HEK293-NOX2, PMA-stimulated, NOX inhibitor project, primary screen (AID 1159). Note: test concentration not given here. The conditions noted are these: 45 min, higher = more signal, called active from +8 up or from −8 down.
For experiment [9], the target named is NADPH oxidase 4 (Homo sapiens) (UniProt Q9NPH5). Kind of experiment: compounds shifting NOX4 Amplex Red fluorescence – cell-based, HEK293-NOX4, tetracycline-induced, NOX inhibitor project, primary screen (AID 1160). The conditions noted are these: HEK293-NOX4, Amplex Red H2O2 fluorescence, 45 min; higher = more signal, called active from +8 up or from −8 down.

Experiment [10] concerns the target NADPH oxidase 5 (Homo sapiens) (UniProt Q96PH1). Briefly: compounds shifting NOX5 Amplex Red fluorescence – cell-based, HEK293-NOX5, NOX inhibitor project, primary screen (AID 1161). Particulars: HEK293-NOX5, ionomycin, 45 min, higher = more signal.
Experiment [11] can be described thus: compound effects on lung adenocarcinoma cell viability – A549, calcein-AM fluorescence, 48 h, basal, profiling panel (AID 1162). Note: test concentration not given here. The conditions noted are these: higher = more signal.
The nature of experiment [12]: compound effects on differentiated 3T3-L1 adipocyte viability – cell-based, 3T3-L1 adipocytes, calcein-AM fluorescence, 48 h, basal, profiling panel (AID 1163). Note: test concentration not given here. Particulars: 3T3-L1 adipocytes viability, higher = more signal.
Experiment [13] is described as follows: compound effects on hepatocellular carcinoma cell viability – HepG2, calcein-AM fluorescence, 48 h, basal, profiling panel (AID 1164). Note: test concentration not given here. Particulars: higher = more signal.
The nature of experiment [14]: compound effects on multiple myeloma cell viability – MM1S, calcein-AM fluorescence, 48 h, basal, profiling panel (AID 1165).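 Note: viability of MM1S multiple myeloma cells under basal unstimulated conditions; test concentration not given here.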 Particulars: higher = more signal.
Experiment [15] in a line: calcein-AM signal in unstimulated myeloma cells – cell-based, calcein-AM fluorescence, 48 h, PK04 Diversity Set, profiling panel (AID 1166).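 Note: cells grown under basal conditions without added stimulus; test concentration not given here.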 The conditions noted are these: RPMI8226 myeloma viability, higher = more signal.
Experiment [16] in a line: JC-1 mitochondrial signal, unstimulated HepG2 cells – cell-based, JC-1 fluorescence, 24 h, 100 nL compound, profiling panel (AID 1167). Note: test concentration not given here. The conditions noted are these: HepG2 mitochondrial potential, higher = more signal.
Experiment [17] can be described thus: JC-1 mitochondrial signal, unstimulated adipocytes – cell-based, JC-1 fluorescence, 3T3-L1 adipocytes, 24 h, 100 nL compound, profiling panel (AID 1168). Note: test concentration not given here. The conditions noted are these: JC-1 mitochondrial fluorescence, higher = more signal, called active from +8 up or from −8 down.
The nature of experiment [18]: JC-1 mitochondrial signal, unstimulated myeloma cells – cell-based, JC-1 fluorescence, RPMI8226, 24 h, 100 nL compound, profiling panel (AID 1169). Note: test concentration not given here. The conditions noted are these: JC-1 mitochondrial potential fluorescence, higher = more signal.
Experiment [19] in a line: JC-1 mitochondrial signal, unstimulated MM1S myeloma – cell-based, JC-1 fluorescence, 24 h, 100 nL compound, profiling panel (AID 1170). Note: test concentration not given here. The conditions noted are these: MM1S mitochondrial potential, higher = more signal.
Experiment [20] is described as follows: resazurin metabolic signal in A549 cells – cell-based, resazurin fluorescence, 24 h, PK04 Diversity Set, profiling panel (AID 1171). Note: test concentration not given here. The conditions noted are these: A549 viability, higher = more signal, called active from +8 up or from −8 down. On the technique in general: Alamar Blue is a resazurin reagent that responds to reducing activity.

The structures appear in SMILES notation. The source made the active and inactive calls.

Chain of NADPH oxidase 2 (Homo sapiens) (P04839 whole entry, looked up): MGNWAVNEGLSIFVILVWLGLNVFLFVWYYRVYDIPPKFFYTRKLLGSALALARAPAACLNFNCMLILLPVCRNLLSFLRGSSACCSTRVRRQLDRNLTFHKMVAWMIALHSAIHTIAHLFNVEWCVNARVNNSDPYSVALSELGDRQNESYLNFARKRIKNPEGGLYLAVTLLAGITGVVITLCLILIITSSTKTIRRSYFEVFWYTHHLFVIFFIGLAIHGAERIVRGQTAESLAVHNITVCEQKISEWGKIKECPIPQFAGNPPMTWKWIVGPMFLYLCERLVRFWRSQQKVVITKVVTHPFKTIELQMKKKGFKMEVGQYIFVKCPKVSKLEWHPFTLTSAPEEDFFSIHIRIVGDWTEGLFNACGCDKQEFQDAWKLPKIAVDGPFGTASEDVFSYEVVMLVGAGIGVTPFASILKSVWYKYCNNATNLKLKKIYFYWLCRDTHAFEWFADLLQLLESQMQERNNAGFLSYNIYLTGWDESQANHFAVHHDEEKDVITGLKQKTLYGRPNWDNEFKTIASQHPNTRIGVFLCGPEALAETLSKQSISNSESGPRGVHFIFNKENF
Chain of NADPH oxidase 4 (Homo sapiens) (Q9NPH5 whole entry, looked up): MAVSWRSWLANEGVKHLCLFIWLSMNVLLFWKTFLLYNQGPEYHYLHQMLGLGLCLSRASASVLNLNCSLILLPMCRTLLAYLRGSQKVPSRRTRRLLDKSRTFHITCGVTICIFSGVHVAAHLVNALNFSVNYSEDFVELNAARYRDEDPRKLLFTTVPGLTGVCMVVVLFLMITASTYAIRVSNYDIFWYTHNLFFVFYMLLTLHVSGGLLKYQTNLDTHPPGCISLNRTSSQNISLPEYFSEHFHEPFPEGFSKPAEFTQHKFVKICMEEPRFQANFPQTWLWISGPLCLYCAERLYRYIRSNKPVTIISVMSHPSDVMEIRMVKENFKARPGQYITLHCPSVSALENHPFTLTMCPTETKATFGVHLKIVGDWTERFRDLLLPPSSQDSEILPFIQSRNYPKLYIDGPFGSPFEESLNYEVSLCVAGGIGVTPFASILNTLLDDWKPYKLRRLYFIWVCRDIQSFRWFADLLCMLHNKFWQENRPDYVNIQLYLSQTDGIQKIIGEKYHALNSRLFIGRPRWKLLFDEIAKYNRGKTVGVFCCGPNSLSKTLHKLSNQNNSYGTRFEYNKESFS
Chain of NADPH oxidase 5 (Homo sapiens) (Q96PH1 whole entry, looked up): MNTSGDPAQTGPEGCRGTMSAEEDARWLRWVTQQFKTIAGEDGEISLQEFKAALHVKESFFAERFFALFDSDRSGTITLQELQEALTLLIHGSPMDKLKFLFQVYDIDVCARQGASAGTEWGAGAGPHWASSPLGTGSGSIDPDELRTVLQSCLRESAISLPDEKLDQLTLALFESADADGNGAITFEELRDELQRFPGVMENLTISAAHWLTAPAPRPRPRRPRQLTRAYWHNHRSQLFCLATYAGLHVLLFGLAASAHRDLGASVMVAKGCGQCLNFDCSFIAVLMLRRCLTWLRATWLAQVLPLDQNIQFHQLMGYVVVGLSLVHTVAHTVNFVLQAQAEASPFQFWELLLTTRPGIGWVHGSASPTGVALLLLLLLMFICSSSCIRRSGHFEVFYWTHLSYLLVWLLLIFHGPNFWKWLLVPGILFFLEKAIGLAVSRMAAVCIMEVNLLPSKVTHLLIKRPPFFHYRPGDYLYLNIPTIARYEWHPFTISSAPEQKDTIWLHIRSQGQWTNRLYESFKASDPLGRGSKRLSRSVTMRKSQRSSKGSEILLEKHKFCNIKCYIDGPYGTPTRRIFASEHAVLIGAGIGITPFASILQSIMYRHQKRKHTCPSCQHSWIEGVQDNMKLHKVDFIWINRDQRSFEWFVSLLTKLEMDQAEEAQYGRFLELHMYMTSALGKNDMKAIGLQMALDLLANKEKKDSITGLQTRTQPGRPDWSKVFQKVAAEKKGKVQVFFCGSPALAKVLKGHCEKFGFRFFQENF

Consider `C=CC[C@]1(C(=O)OC)N=C(c2ccc(OCCCO)cc2)O[C@H]1c1ccccc1N=[N+]=[N-]`, for which the z-score was -0.908 (inactive) in [1]; 30.3 (active) in [3]; 26.5 (active) in [4]; 5.34 (inactive) in experiment [5]; 4.92 (inactive) in [6]; 0.26 in experiment [7]. Further, the z-score in experiment [8] is -1.89 (inactive); in [9] it was 0.988 (inactive); in [10], -0.21; in experiment [11], -1.22; in [12], 0.617; in [13] it was -0.491. For the same compound, the z-score in experiment [14] was -0.54; in [15] it was -2.37; in experiment [16], 0.54; in experiment [17], 0.147 (inactive); in experiment [18], -1.13; in experiment [19] it was 0.676. For the same compound, in experiment [20], the z-score is -1.6 (inactive). Also, in experiment [2], the composite z-score stood at 1.06.

On to `CC(C)CNC(=O)[C@@H]1c2ccccc2C(=O)N(C(C)C)[C@H]1c1ccc(CO)cc1`, for which the z-score in [1] was 0.941 (inactive); in [3], 0.747 (inactive); in [4], -0.483 (inactive); in experiment [5], -0.758 (inactive); in [6], -0.779 (inactive); in experiment [7], 1.85. For the same compound, the z-score in experiment [8] was -0.215 (inactive); in [9], 0.443 (inactive); in experiment [10], 0.887; in experiment [11], 0.456; in experiment [12] it was 1.27; in experiment [13] it was 1.15. Moreover, the z-score is 0.333 in [14]; 1.49 in experiment [15]; 1.49 in experiment [16]; 1.29 (inactive) in experiment [17]; 0.793 in experiment [18]; -0.357 in [19]. The z-score in experiment [20] was -0.174 (inactive). Moreover, the composite z-score in [2] is -0.0559.

As to `CC(C)C[C@@H]1NC(=O)[C@@H]2C[C@H](C(=O)O)[C@H](c3ccc(O)cc3)N2C1=O`, the z-score was 2.59 (inactive) in experiment [1]; 4.56 (inactive) in experiment [3]; 0.677 (inactive) in [4]; -0.641 (inactive) in experiment [5]; 0.179 (inactive) in experiment [6]; 1.09 in experiment [7]. Further, the z-score in experiment [8] is 0.304 (inactive); in experiment [9], 0.398 (inactive); in [10], -0.107; in experiment [11], 0.704; in [12], 0.37; in experiment [13], 0.285. Besides, the z-score in [14] was -1.32; in [15], 0.126; in experiment [16], 0.962; in experiment [17], -0.773 (inactive); in experiment [18], -0.49; in [19], 0.3. For the same compound, in [20], the z-score is 1.64 (inactive). Further, in experiment [2], the composite z-score is 0.013.

In the case of `COC(=O)c1ccc([C@H](NC(=O)c2ccccc2)[C@]2(C)C[C@H]2C2CCCCC2)cc1`, the z-score in [1] was -2.26 (inactive); in experiment [3], 8.84 (active); in experiment [4] it was 1.56 (inactive); in [5], -0.281 (inactive); in experiment [6], 0.692 (inactive); in [7], 0.0094. Moreover, the z-score in experiment [8] is 0.0662 (inactive); in experiment [9], -0.602 (inactive); in [10], 1.22; in experiment [11], -0.844; in experiment [12], -1.92; in [13], -0.949. Besides, the z-score in experiment [14] was -0.831; in [15], -0.733; in [16], -1.15; in [17], -1.16 (inactive); in experiment [18], 0.624; in experiment [19], -1.33. Besides, the z-score in experiment [20] is 0.768 (inactive). Further, the composite z-score in experiment [2] was determined as 0.718.

On to `Cc1ccc(F)cc1S(=O)(=O)N[C@@H]1CCN(Cc2ccc3c(c2)OCO3)C1`, for which the z-score was -3.25 (inactive) in experiment [1]; 1.36 (inactive) in experiment [3]; 0.491 (inactive) in experiment [4]; 0.076 (inactive) in experiment [5]; 0.329 (inactive) in experiment [6]; -0.0688 in [7]. The z-score in [8] was -0.438 (inactive); in experiment [9], -0.228 (inactive); in experiment [10], -0.687; in experiment [11] it was 0.923; in [12], -0.447; in experiment [13], 0.326. Moreover, the z-score is 0.361 in experiment [14]; -0.525 in experiment [15]; -0.184 in experiment [16]; -0.0208 (inactive) in experiment [17]; 0.302 in [18]; -0.591 in [19]. Also, the z-score in experiment [20] is -0.156 (inactive). The compound also displayed a composite z-score in [2] of -0.0984.

As for `CC(C)CNC(=O)[C@@H]1c2ccccc2C(=O)N(C2Cc3ccccc3C2)[C@H]1c1ccc(CO)cc1`, the z-score in experiment [1] is 1.93 (inactive); in experiment [3], 3.11 (inactive); in experiment [4] it was 0.693 (inactive); in experiment [5], 1.18 (inactive); in experiment [6], 0.232 (inactive); in experiment [7] it was 0.0629. For the same compound, the z-score was 0.182 (inactive) in experiment [8]; 1.12 (inactive) in experiment [9]; 0.105 in [10]; 2.03 in experiment [11]; 0.319 in experiment [12]; 1.74 in [13]. The z-score in experiment [14] was 0.0933; in [15], 0.362; in experiment [16], 3.2; in experiment [17], 0.228 (inactive); in [18] it was -0.836; in experiment [19], 0.00489. Besides, in experiment [20], the z-score was 0.797 (inactive). For the same compound, in [2], the composite z-score was determined as 0.0861.

As to `CCCCCCCCCCC(O)C1C=CC2C(=O)N(C)C(=O)C2N1N1CCCCC1` (stereo not given), the z-score was -1.83 (inactive) in experiment [1]; 9.71 (active) in [3]; 2.41 (inactive) in [4]; 2.12 (inactive) in experiment [5]; 2.2 (inactive) in [6]; -1.58 in experiment [7]. In addition, the z-score in [8] was 1.18 (inactive); in experiment [9], -1.94 (inactive); in experiment [10] it was 2.16; in experiment [11] it was -1.25; in experiment [12], -1.6; in [13] it was -1.17. The z-score in experiment [14] is -3.29; in [15], -3.54; in experiment [16], -0.235; in experiment [17] it was -1 (inactive); in experiment [18] it was -1; in experiment [19], -0.517. In addition, the z-score in experiment [20] is -0.041 (inactive). The compound also had a composite z-score in [2] of 0.532.

Take `C=CC[C@@]12N=C(c3ccc(OCCCO)cc3)O[C@@H]1c1ccccc1N(Cc1ccccc1)C2=O`: the z-score is 1.04 (inactive) in experiment [1]; 31.3 (active) in experiment [3]; 28.1 (active) in [4]; 3.1 (inactive) in [5]; 2.31 (inactive) in experiment [6]; -0.0677 in experiment [7]. Also, the z-score is -0.812 (inactive) in experiment [8]; -0.091 (inactive) in experiment [9]; -1.59 in experiment [10]; -0.395 in [11]; 0.555 in experiment [12]; -1.48 in experiment [13]. Besides, the z-score is -3.4 in [14]; -4.23 in [15]; 0.394 in [16]; 2.91 (inactive) in [17]; -1.25 in [18]; -0.934 in [19]. Further, the z-score in [20] is -1.1 (inactive). In experiment [2], this compound gave a composite z-score of 1.47.

Regarding `CCCCC(=C=CC[C@@H](O)c1ccc(OCCO)cc1)C[C@@H](O)c1ccccn1`, the z-score in [1] was 0.26 (inactive); in [3] it was 15.7 (active); in [4], 2.47 (inactive); in experiment [5], 0.871 (inactive); in experiment [6], 0.849 (inactive); in [7], -0.787. Further, the z-score was -0.697 (inactive) in experiment [8]; -0.351 (inactive) in [9]; -1.77 in [10]; -0.0074 in experiment [11]; 0.0358 in experiment [12]; 0.333 in experiment [13]. The z-score was -2.63 in experiment [14]; -0.616 in experiment [15]; -1.05 in experiment [16]; -1.58 (inactive) in experiment [17]; -0.674 in [18]; -0.94 in experiment [19]. In addition, the z-score in [20] is -0.477 (inactive). The composite z-score in experiment [2] was found to be 0.122.
